Measurements reported in PubChem BioAssay (Tox21).
Results filed as inconclusive are left out. Unmarked numbers belong to inactive results. Calls of active or inactive are those of the source. Calls come from the whole dose curve. Where a SMILES comes first, the peptide text is derived from it. [ ]: non-standard residue; d: D form. pGlu = O=C1CC[C@@H](C(=O)O)N1

Test: qHTS assay to identify small molecule agonists of the AP-1 signaling pathway - cell viability counter screen (AID 1159525); note: nearly all actives have a fitted effect of over 55% in size
Details: ME-180 AP-1-bla cells viability, ATP luminescence, 5 h; series mostly up to 76.8 µM
Procedure, shortened: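 Each titration point was normalised to DMSO and tetra n-octyl ammonium bromide controls. The read was Cell Titer Glo luminescence after 30 min at RT, following 5 h compound exposure of ME-180 AP-1-bla cells at 37 °C.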

Compound | outcome | viability change, negative = cytotoxic
O=C(O)CNC(=O)c1ccccc1 | inactive | 
CC(C)CC(C)(N)C#N (stereo unspecified) | inactive | 
CCOC(=O)c1cnc2c(cnn2CC)c1NN=C(C)C | inactive | 
COc1ccccc1OCC1CNC(=O)O1 (stereo unspecified) | inactive | 
CO/N=C(\C(=O)N[C@@H]1C(=O)N2C(C(=O)O)=C(CSc3nc(=O)c(O)nn3C)CS[C@H]12)c1csc(N)n1 | inactive | 
O=C1CCCCCCCCCCCCCCO1 | inactive | 
CCCc1nn(C)c2c(=O)[nH]c(-c3cc(S(=O)(=O)N4CCN(C)CC4)ccc3OCC)nc12 | inactive | 
CCCCOC(=O)CCC(C)=O | inactive | 
O=CN(CCO)CCO | inactive | 
C[N+](C)(CCOc1ccccc1)Cc1cccs1 | inactive | 
CC1=NN(c2cccc(S(=O)(=O)O)c2)C(=O)C1 | inactive | 
CCOC(=O)C1=NOC(c2ccccc2)(c2ccccc2)C1 | inactive | 
CCC(=O)OCc1ccccc1 | inactive | 
COc1cc(C(=O)OC(COCCC(C)C)CN2CCOCC2)cc(OC)c1OC (stereo unspecified) | inactive | 
CC12CCC(C(=O)C1=O)C2(C)C (stereo unspecified) | inactive | 
NC(N)=NCCN1CCCCCCC1 |  | 8.04% [at 0.29 µM]
Cc1ncc(COP(=O)(O)O)c(C=O)c1O | inactive | 
CC(=O)Oc1cccc(C)c1 | inactive | 
CN1[C@@H]2CC[C@H]1CC(OC(=O)C(O)c1ccccc1)C2 (stereo partly specified) | inactive | 

Compound | outcome | viability change, negative = cytotoxic
CC(N)C12CC3CC(CC(C3)C1)C2 (stereo unspecified) | inactive | 
CCN(CC#N)c1cccc(C)c1 | inactive | 
CC1=NN(c2cc(S(=O)(=O)O)ccc2Cl)C(=O)C1N=Nc1ccccc1 (stereo unspecified) | inactive | 
CC(=O)c1ccccc1[N+](=O)[O-] | inactive | 
C=CCCC(=O)O | inactive | 
O=C(O)CC(C(=O)O)S(=O)(=O)O (stereo unspecified) | inactive | 
CC(C)CCCO | inactive | 
CC(COc1ccccc1)NN (stereo unspecified) | inactive | 
Nc1ccn([C@@H]2O[C@H](CO)[C@@H](O)[C@@H]2O)c(=O)n1 | inactive | 
CCNC(=O)[C@@H]1CCCN1C(=O)[C@H](CCCN=C(N)N)NC(=O)[C@H](CC(C)C)NC(=O)CNC(=O)[C@H](Cc1ccc(O)cc1)NC(=O)[C@H](CO)NC(=O)[C@H](Cc1c[nH]c2ccccc12)NC(=O)[C@H](Cc1cnc[nH]1)NC(=O)[C@@H]1CCC(=O)N1 ([pGlu]HWSYGLRP-NHEt) | inactive | 
CCCCN(CCC(=O)OCC)C(C)=O | inactive | 
CCCn1cc[n+](C)c1C | inactive | 
Clc1cc(Cl)cc(Cl)c1 | inactive | 
CCOC(=O)COc1cc(-n2ncc(C(F)(F)F)c(C)c2=O)c(F)cc1Cl | inactive | 
CC(C)COC(=O)c1ccc(N)cc1 | inactive | 
CC(=O)OCC(=O)[C@@]1(O)[C@H](C)C[C@H]2[C@@H]3CCC4=CC(=O)C=C[C@]4(C)[C@@]3(F)[C@@H](O)C[C@@]21C | inactive | 
O=C(O)CCCC[P+](c1ccccc1)(c1ccccc1)c1ccccc1 | inactive | 
CC1=CCC(O)(C(C)C)CC1 (stereo unspecified) | inactive | 
[K+] | inactive | 

Test: qHTS assay to identify small molecule agonists of the AP-1 signaling pathway (AID 1159526); note: % is set by controls: 0 for no effect and ±100 for the full control effect
Details: ME-180 (cervical carcinoma) AP-1-bla reporter, beta-lactamase FRET ratio, 5 h; series mostly up to 76.8 µM

Compound | outcome | activation
O=C(O)CNC(=O)c1ccccc1 | inactive | 
CC(C)CC(C)(N)C#N (stereo unspecified) | inactive | 
CCOC(=O)c1cnc2c(cnn2CC)c1NN=C(C)C | inactive | 
COc1ccccc1OCC1CNC(=O)O1 (stereo unspecified) | inactive | 
CO/N=C(\C(=O)N[C@@H]1C(=O)N2C(C(=O)O)=C(CSc3nc(=O)c(O)nn3C)CS[C@H]12)c1csc(N)n1 | inactive | 
O=C1CCCCCCCCCCCCCCO1 | inactive | 
CCCc1nn(C)c2c(=O)[nH]c(-c3cc(S(=O)(=O)N4CCN(C)CC4)ccc3OCC)nc12 | inactive | 
CCCCOC(=O)CCC(C)=O | inactive | 
O=CN(CCO)CCO | inactive | 
C[N+](C)(CCOc1ccccc1)Cc1cccs1 | inactive | 
CC1=NN(c2cccc(S(=O)(=O)O)c2)C(=O)C1 | inactive | 
CCOC(=O)C1=NOC(c2ccccc2)(c2ccccc2)C1 | inactive | 
CCC(=O)OCc1ccccc1 | inactive | 
COc1cc(C(=O)OC(COCCC(C)C)CN2CCOCC2)cc(OC)c1OC (stereo unspecified) | inactive | 
CC12CCC(C(=O)C1=O)C2(C)C (stereo unspecified) | inactive | 
NC(N)=NCCN1CCCCCCC1 |  | -7.76% [at 0.29 µM]
Cc1ncc(COP(=O)(O)O)c(C=O)c1O | inactive | 
CC(=O)Oc1cccc(C)c1 | inactive | 
CN1[C@@H]2CC[C@H]1CC(OC(=O)C(O)c1ccccc1)C2 (stereo partly specified) | inactive | 

Compound | outcome | activation
CC(N)C12CC3CC(CC(C3)C1)C2 (stereo unspecified) | inactive | 
CCN(CC#N)c1cccc(C)c1 | inactive | 
CC1=NN(c2cc(S(=O)(=O)O)ccc2Cl)C(=O)C1N=Nc1ccccc1 (stereo unspecified) | inactive | 
CC(=O)c1ccccc1[N+](=O)[O-] | inactive | 
C=CCCC(=O)O | inactive | 
O=C(O)CC(C(=O)O)S(=O)(=O)O (stereo unspecified) | inactive | 
CC(C)CCCO | inactive | 
CC(COc1ccccc1)NN (stereo unspecified) | inactive | 
Nc1ccn([C@@H]2O[C@H](CO)[C@@H](O)[C@@H]2O)c(=O)n1 | inactive | 
CCNC(=O)[C@@H]1CCCN1C(=O)[C@H](CCCN=C(N)N)NC(=O)[C@H](CC(C)C)NC(=O)CNC(=O)[C@H](Cc1ccc(O)cc1)NC(=O)[C@H](CO)NC(=O)[C@H](Cc1c[nH]c2ccccc12)NC(=O)[C@H](Cc1cnc[nH]1)NC(=O)[C@@H]1CCC(=O)N1 ([pGlu]HWSYGLRP-NHEt) | inactive | 
CCCCN(CCC(=O)OCC)C(C)=O | inactive | 
CCCn1cc[n+](C)c1C | inactive | 
Clc1cc(Cl)cc(Cl)c1 | inactive | 
CCOC(=O)COc1cc(-n2ncc(C(F)(F)F)c(C)c2=O)c(F)cc1Cl | inactive | 
CC(C)COC(=O)c1ccc(N)cc1 | inactive | 
CC(=O)OCC(=O)[C@@]1(O)[C@H](C)C[C@H]2[C@@H]3CCC4=CC(=O)C=C[C@]4(C)[C@@]3(F)[C@@H](O)C[C@@]21C | inactive | 
O=C(O)CCCC[P+](c1ccccc1)(c1ccccc1)c1ccccc1 | inactive | 
CC1=CCC(O)(C(C)C)CC1 (stereo unspecified) | inactive | 
[K+] | inactive | 
